Laboratory results from PubChem BioAssay (NCATS).
Inconclusive results are not listed. Activity calls are given as the source filed them. Unless noted, calls come from the whole dose curve.

Tests used:
[1] = biological target: Peroxisome proliferator-activated receptor delta (Homo sapiens) (UniProt Q03181); test: qHTS assay for small molecule agonists of peroxisome proliferator-activated receptor delta signaling (AID 588534);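 note: 0% = DMSO basal wells and 100% = positive control agonist at 10 µM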
In short: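 Agonist-mode qHTS; reporter cells, 5 hrs 37 C pre-incubation; compound titration, 18 hrs 37 C; CCF4 dye, 2 hrs RT; fluorescence read. EC50/efficacy via Hill fit.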

[2] = qHTS assay for small molecule antagonists of peroxisome proliferator-activated receptor delta signaling (AID 588535); conditions: HEK293T PPARd-UAS-bla, beta-lactamase FRET ratio, 18 h; 460 nm channel;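 note: cells co-treated with a PPAR-delta agonist as stimulator during compound exposure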
In short: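 Fluorescence from CCF4-loaded GeneBLAzer PPAR-delta-UAS-bla HEK293T cells (2 hrs RT loading) quantified reporter inhibition after an 18 hr, 37 C compound exposure across a titration.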

[3] = biological target: Vitamin D3 receptor (Homo sapiens) (UniProt P11473); test: qHTS assay for small molecule antagonists of vitamin D receptor signaling (AID 588541);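 note: receptor activated by calcitriol during compound treatment; series mostly up to about 77 µM; % is set by controls: 0 for no effect and ±100 for the full control effect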
In short: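 VDR-UAS-bla HEK293T cells in 2% charcoal-stripped FBS were stimulated with 1-alpha,25-dihydroxyvitamin D3 (3 nM final) plus compound for 16 h at 37 C. The beta-lactamase CCF4 readout was normalized to 50 nM agonist and DMSO, and Hill fits gave IC50.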

[4] = biological target: Vitamin D3 receptor (Homo sapiens) (UniProt P11473); test: qHTS assay for small molecule agonists of vitamin D receptor signaling (AID 588543);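 note: 0% = DMSO basal and 100% = reference agonist control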
In short: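 β-lactamase reporter, VDR-UAS-bla HEK293T, agonist mode. Cells plated 5 h at 37 °C, compound titration 16 h at 37 °C, CCF4 dye 2 h RT, ratio 460/530 nm. Hill fit → EC50, efficacy vs 50 nM 1α,25-(OH)2D3.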

[5] = qHTS assay for small molecule agonists of retinoid X receptor alpha signaling (AID 588544); conditions: HEK293T RXRa-UAS-bla, beta-lactamase reporter, 18 h; 530 nm emission;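 for activation: 0% = DMSO basal wells and 100% = reference agonist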
[6] = biological target: Retinoic acid receptor RXR-alpha (Homo sapiens) (UniProt P19793); test: as above
[7] = biological target: Thyroid hormone receptor beta (Homo sapiens) (UniProt P10828); test: qHTS assay for small molecule agonists of thyroid hormone receptor beta signaling (AID 588545)
In short: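 HEK 293 TR-UAS-bla; agonist mode; 18 hrs, 37 C; CCF4, ex 405/em 460 and 530 nm; norm. T3 10 nM = 100%, DMSO = 0%; Hill fit → EC50, efficacy.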

[8] = qHTS assay for small molecule antagonists of retinoid X receptor alpha signaling (AID 588546; active = well fitted inhibition curve with a large enough effect in the signal ratio, with a control signal flat, not every such curve was filed as active; the % refers to the signal ratio;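 note: cells stimulated with 9-cis-retinoic acid as agonist; % is set by controls: 0 for no effect and ±100 for the full control effect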); conditions: HEK293T RXRa-UAS-bla, beta-lactamase ratio, antagonist mode; measured here: W530 green channel, cytotoxicity proxy
In short: (§1)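 Beta-lactamase reporter inhibition, read as CCF4 fluorescence ratio (ex 405, em 460/530 nm) after 2 h at RT. HEK293T UAS-bla cells, 2500/well, were stimulated with 9-cis-RA at 500 or 100 nM final alongside test compound for 18 h at 37 C.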

[9] = biological target: Retinoic acid receptor RXR-alpha (Homo sapiens) (UniProt P19793); test: as above; conditions: HEK293T RXRa-UAS-bla, beta-lactamase ratio, antagonist mode
In short: as §1

[10] = biological target: Thyroid hormone receptor beta (Homo sapiens) (UniProt P10828); test: qHTS assay for small molecule antagonists of thyroid hormone receptor beta signaling (AID 588547; active = well fitted inhibition curve with a large enough effect in the signal ratio, with a control signal flat, not every such curve was filed as active; the % refers to the signal ratio;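 note: cells stimulated with 0.4 nM T3 agonist during compound exposure; series mostly up to about 77 µM; % is set by controls: 0 for no effect and ±100 for the full control effect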); conditions: TR-UAS-bla HEK293, beta-lactamase ratio, antagonist mode, 18 h
In short: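 TR-UAS-bla GripTite HEK293 cells in 2% charcoal/dextran FBS medium; compounds 0.59 nM to 92 uM with T3 at 0.4nM final, 18 h at 37 C. Beta-lactamase read by CCF4 fluorescence (460/530 nm); Hill fits gave IC50 and efficacy.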

[11] = qHTS assay for environmental chemicals that activate the Aryl hydrocarbon Receptor (AhR) signaling pathway (AID 651777; active = well fitted curve in the direction sought with a large enough effect; an effect the other way counts as inactive or inconclusive; note: nearly all actives have a fitted effect of over 15% in size; note: potency is the fitted concentration of half-maximal effect; for activation: % of control where 0% means no effect); conditions: 1A2-DRE human hepatoma cells, luciferase, 24 h; activation: stronger effect = higher value
In short: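 Luminescence (One-Glo, 30 min, room temperature) reports AhR-driven luciferase in stably transfected human hepatoma cells bearing DRE and CYP1A2 promoter. Cells (1,200/well) were treated with compound for 24 hr at 37 C in qHTS format.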

[12] = qHTS assay for small molecule agonists of the antioxidant response element (ARE) signaling pathway measured by Nrf2-dependant transcriptional activity (AID 720636; active = well fitted curve in the direction sought with a large enough effect in the repeat runs; an effect the other way counts as inactive or inconclusive; note: % of control where 0% means no effect)
In short: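 Nrf2-dependent transcription read as ONE-Glo luciferase signal from ARE-luc HepG2 reporter cells after 16 hr compound treatment at 37 C, 5% CO2, in assay medium with 1% dialyzed FBS.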

[13] = qHTS assay for small molecule agonists of the antioxidant response element (ARE) signaling pathway measured by Nrf2-dependant transcriptional activity - cell viability counter screen (AID 720653; active = well fitted curve in the direction sought with a large enough effect in the repeat runs; an effect the other way counts as inactive or inconclusive; note: % is set by controls: 0 for no effect and ±100 for the full control effect); conditions: ARE-bla HepG2 viability, CellTiter-Glo ATP luminescence, 16 h; max response: stronger effect = lower value
In short: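 ARE-bla HepG2 cells treated with compounds for 16 h at 37C; this counter screen measures viability as intracellular ATP by CellTiter-Glo luminescence after 30 min at room temperature.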

[14] = qHTS assay for cell viability of HEK293 cells (AID 743288; active = well fitted curve in the direction sought with a large enough effect; an effect the other way counts as inactive or inconclusive; note: % is set by controls: 0 for no effect and ±100 for the full control effect; nearly all actives have a fitted effect of over 50% in size); conditions: ATP luminescence (CellTiter-Glo), 18 h; max response: stronger effect = lower value
In short: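 ATP luminescence (CellTiter-Glo) reports metabolically competent cell number after parental HEK293 cells, 2,000/well, were treated with DMSO-dissolved compounds for 18 h at 37 C; reagent incubation 30 min, room temperature.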

[15] = qHTS assay for cell viability of the p53RE-bla HCT-116 cell line (AID 743292; active = well fitted curve in the direction sought with a large enough effect; an effect the other way counts as inactive or inconclusive; note: % is set by controls: 0 for no effect and ±100 for the full control effect; nearly all actives have a fitted effect of over 55% in size)
In short: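 ATP-based luminescent viability (CellTiter-Glo, 30 min RT) after 16 h compound treatment at 37 C of p53RE-bla HCT-116 cells, seeded at 4,000 cells/well and rested 5 h before dosing.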

[16] = biological target: Nuclear receptor subfamily 1 group I member 2 (Rattus norvegicus) (UniProt Q9R1A7); test: qHTS assay for small molecule activators of the rat pregnane X receptor (rPXR) signaling pathway (AID 651751; call rule not given here; note: 0% is about no effect); conditions: rPXR reporter cells, luciferase (One-Glo), 24 h
[17] = biological target: Bile acid receptor (Homo sapiens) (UniProt Q96RI1); test: qHTS assay for small molecule agonists of farnesoid X receptor signaling (AID 588527); conditions: HEK293T FXR-UAS-bla, beta-lactamase ratio, 16 h; activation: stronger effect = higher value;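 note: series mostly up to about 77 µM; 0% = vehicle basal and 100% = reference agonist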
In short: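 FXR-UAS-bla HEK293T, 10% dialyzed FBS; cpds up to 92 uM titration, 16 h 37 C; CCF4 dye 2 h RT; fluorescence. Normalized to chenodeoxycholic acid 100 uM (100%) and DMSO (0%); Hill fit gives EC50, efficacy.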

[18] = biological target: Glucocorticoid receptor (Homo sapiens) (UniProt P04150); test: qHTS assay for small molecule antagonists of glucocorticoid receptor signaling (AID 588533; active = well fitted inhibition curve with a large enough effect in the signal ratio, with a control signal flat, not every such curve was filed as active; the % refers to the signal ratio; note: % is set by controls: 0 for no effect and ±100 for the full control effect)
In short: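 Antagonist-mode qHTS: compound titrations added to GRE-bla HeLa cells, then dexamethasone 2 nM final; 18 h, 37 C. CCF4 FRET fluorescence normalized to dexamethasone and DMSO; IC50 from Hill fit.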

[19] = qHTS assay for small molecule activators of the p53 signaling pathway (AID 651743; active = well fitted activation curve with a large enough effect in the signal ratio, not every such curve was filed as active; the % refers to the signal ratio; note: series mostly up to about 92 µM; % of control where 0% means no effect); conditions: HCT-116 p53RE-bla, beta-lactamase FRET ratio, 16 h; activation: stronger effect = higher value
In short: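 Following 16 hours of compound exposure at 37 C, HCT-116 cells bearing the p53RE-bla reporter were loaded with LiveBLAzer B/G FRET substrate for 2 hours at room temperature and fluorescence intensity was recorded.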

[20] = biological target: Peroxisome proliferator-activated receptor alpha (Homo sapiens) (UniProt Q07869); test: qHTS assay for small molecule agonists of the peroxisome proliferator-activated receptor alpha (PPARalpha) signaling pathway (AID 651778; active = well fitted curve in the direction sought with a large enough effect; an effect the other way counts as inactive or inconclusive; note: % of control where 0% means no effect); conditions: PathHunter PPARalpha complementation, chemiluminescence, 6 h; max response: stronger effect = higher value
In short: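 Enzyme-fragment complementation assay in which ligand-bound PPARalpha translocates and forms an active enzyme that generates chemiluminescence. Cells were plated overnight, exposed to compound for 6 hr at 37 C, and then given detection reagent for 60 min at room temperature.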

Peroxisome proliferator-activated receptor delta (Homo sapiens), sequence (Q03181 whole entry, looked up): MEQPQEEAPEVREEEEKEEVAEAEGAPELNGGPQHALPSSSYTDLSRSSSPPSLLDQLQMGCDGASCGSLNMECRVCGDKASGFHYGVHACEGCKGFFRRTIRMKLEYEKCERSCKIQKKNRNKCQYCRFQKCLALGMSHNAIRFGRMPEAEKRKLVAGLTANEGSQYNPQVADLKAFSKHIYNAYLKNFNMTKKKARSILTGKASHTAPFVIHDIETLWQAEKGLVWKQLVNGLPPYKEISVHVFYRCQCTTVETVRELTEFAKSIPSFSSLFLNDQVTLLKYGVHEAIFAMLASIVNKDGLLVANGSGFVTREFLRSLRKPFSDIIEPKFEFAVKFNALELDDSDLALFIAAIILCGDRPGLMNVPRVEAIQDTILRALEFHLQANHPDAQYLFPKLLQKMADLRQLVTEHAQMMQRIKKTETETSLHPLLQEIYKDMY
Peroxisome proliferator-activated receptor alpha (Homo sapiens), sequence (Q07869 whole entry, looked up, the tested form may be a part): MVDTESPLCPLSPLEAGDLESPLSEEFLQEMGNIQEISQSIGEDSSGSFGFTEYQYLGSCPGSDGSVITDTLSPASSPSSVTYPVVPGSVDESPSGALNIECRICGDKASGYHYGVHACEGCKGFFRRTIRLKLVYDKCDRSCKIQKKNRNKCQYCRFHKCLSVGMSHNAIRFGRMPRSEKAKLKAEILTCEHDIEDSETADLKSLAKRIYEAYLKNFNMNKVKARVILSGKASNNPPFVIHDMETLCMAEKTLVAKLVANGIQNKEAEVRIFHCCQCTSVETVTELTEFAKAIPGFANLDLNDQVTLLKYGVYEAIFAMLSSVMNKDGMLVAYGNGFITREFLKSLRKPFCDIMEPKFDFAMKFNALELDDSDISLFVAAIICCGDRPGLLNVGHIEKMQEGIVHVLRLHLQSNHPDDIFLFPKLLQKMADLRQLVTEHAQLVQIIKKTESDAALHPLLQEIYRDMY
Retinoic acid receptor RXR-alpha (Homo sapiens), sequence (P19793 whole entry, looked up): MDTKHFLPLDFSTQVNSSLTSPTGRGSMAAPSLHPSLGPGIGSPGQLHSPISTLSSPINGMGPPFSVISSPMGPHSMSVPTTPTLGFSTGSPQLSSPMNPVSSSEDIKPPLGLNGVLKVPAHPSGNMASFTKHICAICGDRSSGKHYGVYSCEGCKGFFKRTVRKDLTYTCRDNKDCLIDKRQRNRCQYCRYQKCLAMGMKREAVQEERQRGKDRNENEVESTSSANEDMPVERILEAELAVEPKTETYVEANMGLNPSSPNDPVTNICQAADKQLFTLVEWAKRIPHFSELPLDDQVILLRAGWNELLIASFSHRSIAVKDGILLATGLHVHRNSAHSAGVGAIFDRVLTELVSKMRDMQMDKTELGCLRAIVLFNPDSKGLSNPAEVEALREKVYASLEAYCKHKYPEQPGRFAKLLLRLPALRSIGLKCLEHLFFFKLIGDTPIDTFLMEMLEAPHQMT
Thyroid hormone receptor beta (Homo sapiens), sequence (P10828 whole entry, looked up): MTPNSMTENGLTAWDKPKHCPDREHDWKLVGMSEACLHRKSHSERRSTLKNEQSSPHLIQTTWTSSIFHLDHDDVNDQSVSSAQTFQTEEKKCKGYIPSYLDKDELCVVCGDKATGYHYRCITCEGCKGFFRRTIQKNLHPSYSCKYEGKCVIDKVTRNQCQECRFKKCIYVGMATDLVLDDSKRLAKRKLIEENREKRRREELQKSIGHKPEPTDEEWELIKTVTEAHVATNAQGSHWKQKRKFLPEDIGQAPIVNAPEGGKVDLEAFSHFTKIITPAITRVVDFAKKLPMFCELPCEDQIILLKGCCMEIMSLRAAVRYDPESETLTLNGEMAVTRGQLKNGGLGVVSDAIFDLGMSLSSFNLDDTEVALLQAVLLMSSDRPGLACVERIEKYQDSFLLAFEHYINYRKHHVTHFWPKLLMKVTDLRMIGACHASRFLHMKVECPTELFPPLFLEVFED
Vitamin D3 receptor (Homo sapiens), sequence (P11473 whole entry, looked up): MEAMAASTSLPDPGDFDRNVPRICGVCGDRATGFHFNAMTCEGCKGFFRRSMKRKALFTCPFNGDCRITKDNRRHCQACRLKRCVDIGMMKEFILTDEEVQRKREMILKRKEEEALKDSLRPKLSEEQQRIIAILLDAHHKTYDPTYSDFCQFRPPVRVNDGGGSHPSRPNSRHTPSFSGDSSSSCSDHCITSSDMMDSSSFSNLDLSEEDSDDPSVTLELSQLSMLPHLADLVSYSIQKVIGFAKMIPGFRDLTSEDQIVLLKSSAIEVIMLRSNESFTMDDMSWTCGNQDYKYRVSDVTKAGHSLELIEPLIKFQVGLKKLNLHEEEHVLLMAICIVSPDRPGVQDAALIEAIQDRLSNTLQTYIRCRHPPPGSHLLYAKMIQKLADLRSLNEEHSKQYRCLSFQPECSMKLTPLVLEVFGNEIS
Nuclear receptor subfamily 1 group I member 2 (Rattus norvegicus), sequence (Q9R1A7 whole entry, looked up): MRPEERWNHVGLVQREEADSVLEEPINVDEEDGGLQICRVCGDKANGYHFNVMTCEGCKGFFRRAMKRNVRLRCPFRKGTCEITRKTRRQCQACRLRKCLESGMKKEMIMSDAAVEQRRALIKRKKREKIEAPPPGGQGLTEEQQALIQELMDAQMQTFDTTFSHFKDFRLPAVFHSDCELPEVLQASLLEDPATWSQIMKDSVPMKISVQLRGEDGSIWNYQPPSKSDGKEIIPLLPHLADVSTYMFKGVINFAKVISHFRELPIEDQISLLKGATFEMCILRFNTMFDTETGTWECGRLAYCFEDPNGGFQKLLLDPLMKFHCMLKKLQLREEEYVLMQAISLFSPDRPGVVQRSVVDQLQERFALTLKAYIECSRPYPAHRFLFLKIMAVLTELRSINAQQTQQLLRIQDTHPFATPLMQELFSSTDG
Glucocorticoid receptor (Homo sapiens), sequence (P04150 whole entry, looked up): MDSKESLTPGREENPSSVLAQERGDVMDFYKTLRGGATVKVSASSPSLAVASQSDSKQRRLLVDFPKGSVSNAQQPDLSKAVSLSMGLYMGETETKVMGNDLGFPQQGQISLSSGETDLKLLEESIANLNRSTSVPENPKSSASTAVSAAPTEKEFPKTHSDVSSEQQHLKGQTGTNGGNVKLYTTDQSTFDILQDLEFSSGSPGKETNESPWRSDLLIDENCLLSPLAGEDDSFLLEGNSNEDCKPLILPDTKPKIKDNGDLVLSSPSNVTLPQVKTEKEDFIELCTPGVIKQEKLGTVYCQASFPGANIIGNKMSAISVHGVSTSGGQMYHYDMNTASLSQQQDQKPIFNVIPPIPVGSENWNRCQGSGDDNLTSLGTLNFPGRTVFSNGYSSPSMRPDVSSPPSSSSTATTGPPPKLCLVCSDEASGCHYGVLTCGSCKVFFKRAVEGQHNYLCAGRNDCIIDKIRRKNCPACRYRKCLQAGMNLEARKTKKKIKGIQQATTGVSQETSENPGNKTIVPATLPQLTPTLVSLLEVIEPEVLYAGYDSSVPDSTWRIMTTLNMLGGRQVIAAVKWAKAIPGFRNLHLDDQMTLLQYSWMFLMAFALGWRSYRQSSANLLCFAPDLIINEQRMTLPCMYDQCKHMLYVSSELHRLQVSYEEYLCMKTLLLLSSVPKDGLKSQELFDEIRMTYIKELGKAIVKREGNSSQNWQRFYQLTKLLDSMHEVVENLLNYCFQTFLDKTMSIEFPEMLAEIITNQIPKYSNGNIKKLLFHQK
Bile acid receptor (Homo sapiens), sequence (Q96RI1 whole entry, looked up): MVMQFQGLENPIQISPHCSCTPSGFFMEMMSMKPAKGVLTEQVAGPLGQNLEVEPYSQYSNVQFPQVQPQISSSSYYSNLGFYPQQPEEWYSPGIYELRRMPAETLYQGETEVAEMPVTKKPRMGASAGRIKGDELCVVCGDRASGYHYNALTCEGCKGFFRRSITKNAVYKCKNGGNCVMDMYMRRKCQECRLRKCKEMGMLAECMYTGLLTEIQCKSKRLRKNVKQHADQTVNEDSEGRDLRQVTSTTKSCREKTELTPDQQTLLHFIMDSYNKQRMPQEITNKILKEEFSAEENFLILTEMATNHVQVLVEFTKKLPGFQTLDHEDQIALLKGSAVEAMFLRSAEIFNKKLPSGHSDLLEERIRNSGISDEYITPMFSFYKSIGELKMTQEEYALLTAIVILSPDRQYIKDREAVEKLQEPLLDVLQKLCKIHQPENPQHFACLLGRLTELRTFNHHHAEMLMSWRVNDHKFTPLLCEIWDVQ

CCNc1nc(NC(C)C)nc(SC)n1
inactive: outcome [1] | Potency [3] | outcome [4] | Potency [6] | Potency [7] | max response [9] -29% | activity change % (negative = inhibition) [10] 5.24% | activation [11] 0.555% | Potency [12] | max response [13] 4.35% | max response [14] -10.8% | Potency [15] | max response [16] -3.53%
5.95%: max response [2]
-15.6%: max response [8]
-4.47%: max response [5]

O=C1C=CC(=O)c2ccccc21
12.1%: max response [5]
active: Potency [11] 15.8 µM
-18.7%: max response [2]
inactive: activation [17] -2.25% | Potency [18] | outcome [1] | outcome [4] | Potency [6] | Potency [7] | max response [9] -12.9% | activation [19] -3.99% | max response [20] -1.22% | Potency [12] | max response [13] -8.11% | max response [14] -3.96% | Potency [15] | max response [16] 2.78%
-1.96%: max response [8]

Cc1ccccc1CO[C@@H]1C[C@@]2(C(C)C)CC[C@]1(C)O2
inactive: outcome [1] | Potency [3] | outcome [4] | Potency [6] | Potency [7] | max response [9] -22.7% | activation [11] 0.466% | max response [20] 5.16% | Potency [12] | max response [13] 1.88% | max response [14] -20.5% | Potency [15]
4.66%: max response [5]
0.789%: max response [8]
49.2%: max response [2]

O=C(NC(=O)c1c(F)cccc1F)Nc1cc(Cl)c(OC(F)(F)C(F)C(F)(F)F)c(Cl)c1F (configuration not stated)
23%: max response [5]
39.8%: max response [2]
-6.84%: max response [8]
inactive: activation [17] 3.38% | outcome [1] | outcome [4] | Potency [6] | Potency [7] | max response [9] 4.34% | activity change % (negative = inhibition) [10] 12.6% | activation [19] 2.49% | activation [11] 6.63% | max response [13] -22% | max response [14] -24.3% | Potency [15] | max response [16] 9.17%

CC(C)[C@@H](Nc1ccc(C(F)(F)F)cc1Cl)C(=O)OC(C#N)c1cccc(Oc2ccccc2)c1 (some centres not stated)
inactive: Potency [18] | outcome [4] | Potency [7] | activation [11] 0.736% | max response [20] -1.14% | Potency [12] | max response [13] -3.6% | max response [14] -27.3% | Potency [15]

C[N+]1(C)CCCCC1
-14.2%: max response [2]
-8.78%: max response [5]
inactive: outcome [1] | Potency [3] | outcome [4] | Potency [6] | Potency [7] | max response [9] 0.987% | activity change % (negative = inhibition) [10] 2.54% | activation [19] 0.854% | activation [11] 0.858% | max response [20] -0.937% | Potency [12] | max response [13] 4.82% | max response [14] -11.8% | Potency [15] | max response [16] 3.55%
-2.65%: max response [8]
